In the supplement of paper PMC4466140:

B1: unnamed (peptide)
chain: NENKKLPPAPTVFGL
B2: unnamed (peptide)
chain: EEEEEHPPLPARRKS

What follows are binders tested against CaNbp2 (assay: SPOT peptide array binding signal intensity (averaged, normalized) (arbitrary units (background-subtracted, floor 0; scale differs between SH3 domains)); higher = stronger binding of the SH3 domain to the peptide).
Outline: (§1)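 GST-SH3 fusions from four yeast species, purified on glutathione Sepharose, were incubated at 10 μg/ml overnight at 4°C on membranes of synthetic 15-mer peptides in which cysteines were replaced with serines. Binding signal is the normalized, background-subtracted spot intensity averaged over replicates, in domain-specific arbitrary units.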

Binder	SPOT peptide array binding signal intensity
B1	≤ 0
B2	≤ 0

Each binder was assayed against CaRvs167 in the same assay as above.
Outline: as §1

Binder	SPOT peptide array binding signal intensity
B1	1.17
B2	408

The binders below were run against CaRvs167-3 in the same assay as above.
Outline: as §1

Binder	SPOT peptide array binding signal intensity
B1	≤ 0
B2	6.5

Each binder was assayed against CaSho1 in the same assay as above.
Outline: as §1

Binder	SPOT peptide array binding signal intensity
B1	398
B2	≤ 0

What follows are binders tested against CaSla1-D1-D2 in the same assay as above.
Outline: as §1

Binder	SPOT peptide array binding signal intensity
B1	≤ 0
B2	≤ 0

The binders below were run against CaSla1-D3 in the same assay as above.
Outline: as §1

Binder	SPOT peptide array binding signal intensity
B1	3.5
B2	≤ 0

Each binder was assayed against ScAbp1 in the same assay as above.
Outline: as §1

Binder	SPOT peptide array binding signal intensity
B1	≤ 0
B2	≤ 0

The binders below were run against ScBbc1 in the same assay as above.
Outline: as §1

Binder	SPOT peptide array binding signal intensity
B1	≤ 0
B2	6.25

Each binder was assayed against ScBem1-D1 in the same assay as above.
Outline: as §1

Binder	SPOT peptide array binding signal intensity
B1	1
B2	0.5

The binders below were run against ScBzz1-D1 in the same assay as above.
Outline: as §1

Binder	SPOT peptide array binding signal intensity
B1	11
B2	16

Each binder was assayed against ScBzz1-D2 in the same assay as above.
Outline: as §1

Binder	SPOT peptide array binding signal intensity
B1	6
B2	27.5

What follows are binders tested against ScCyk3 in the same assay as above.
Outline: as §1

Binder	SPOT peptide array binding signal intensity
B1	1
B2	≤ 0

What follows are binders tested against ScFus1 in the same assay as above.
Outline: as §1

Binder	SPOT peptide array binding signal intensity
B1	8
B2	4

Each binder was assayed against ScHof1 in the same assay as above.
Outline: as §1

Binder	SPOT peptide array binding signal intensity
B1	6
B2	4.25

These binders were tested against ScHse1 in the same assay as above.
Outline: as §1

Binder	SPOT peptide array binding signal intensity
B1	6.5
B2	≤ 0

What follows are binders tested against ScLsb1 in the same assay as above.
Outline: as §1

Binder	SPOT peptide array binding signal intensity
B1	≤ 0
B2	444

Each binder was assayed against ScLsb2 in the same assay as above.
Outline: as §1

Binder	SPOT peptide array binding signal intensity
B1	≤ 0
B2	17

Each binder was assayed against ScLsb3 in the same assay as above.
Outline: as §1

Binder	SPOT peptide array binding signal intensity
B1	≤ 0
B2	9930

Each binder was assayed against ScLsb4 in the same assay as above.
Outline: as §1

Binder	SPOT peptide array binding signal intensity
B1	6
B2	3690

The binders below were run against ScMyo3 in the same assay as above.
Outline: as §1

Binder	SPOT peptide array binding signal intensity
B1	≤ 0
B2	≤ 0

These binders were tested against ScMyo5 in the same assay as above.
Outline: as §1

Binder	SPOT peptide array binding signal intensity
B1	≤ 0
B2	≤ 0

These binders were tested against ScNbp2 in the same assay as above.
Outline: as §1

Binder	SPOT peptide array binding signal intensity
B1	≤ 0
B2	≤ 0

The binders below were run against ScPex13 in the same assay as above.
Outline: as §1

Binder	SPOT peptide array binding signal intensity
B1	254
B2	656

The binders below were run against ScRvs167 in the same assay as above.
Outline: as §1

Binder	SPOT peptide array binding signal intensity
B1	0.167
B2	1940

These binders were tested against ScSho1 in the same assay as above.
Outline: as §1

Binder	SPOT peptide array binding signal intensity
B1	2310
B2	≤ 0

These binders were tested against ScSla1-D1-D2 in the same assay as above.
Outline: as §1

Binder	SPOT peptide array binding signal intensity
B1	≤ 0
B2	102

What follows are binders tested against ScSla1-D3 in the same assay as above.
Outline: as §1

Binder	SPOT peptide array binding signal intensity
B1	4.5
B2	≤ 0

The binders below were run against SpAbp1-D1 in the same assay as above.
Outline: as §1

Binder	SPOT peptide array binding signal intensity
B1	≤ 0
B2	≤ 0

The binders below were run against SpBbc1 in the same assay as above.
Outline: as §1

Binder	SPOT peptide array binding signal intensity
B1	4.5
B2	1.5

Each binder was assayed against SpBzz1-D1 in the same assay as above.
Outline: as §1

Binder	SPOT peptide array binding signal intensity
B1	126
B2	17

The binders below were run against SpBzz1-D2 in the same assay as above.
Outline: as §1

Binder	SPOT peptide array binding signal intensity
B1	0.25
B2	2

Each binder was assayed against SpCyk3 in the same assay as above.
Outline: as §1

Binder	SPOT peptide array binding signal intensity
B1	2.5
B2	≤ 0

The binders below were run against SpHof1 in the same assay as above.
Outline: as §1

Binder	SPOT peptide array binding signal intensity
B1	49.8
B2	0.5

The binders below were run against SpHof1-2 in the same assay as above.
Outline: as §1

Binder	SPOT peptide array binding signal intensity
B1	344
B2	1

These binders were tested against SpHof1-3 in the same assay as above.
Outline: as §1

Binder	SPOT peptide array binding signal intensity
B1	166
B2	1

Each binder was assayed against SpHse1 in the same assay as above.
Outline: as §1

Binder	SPOT peptide array binding signal intensity
B1	71.8
B2	1

Each binder was assayed against SpLsb1 in the same assay as above.
Outline: as §1

Binder	SPOT peptide array binding signal intensity
B1	0.5
B2	10

Each binder was assayed against SpLsb4 in the same assay as above.
Outline: as §1

Binder	SPOT peptide array binding signal intensity
B1	≤ 0
B2	7640

These binders were tested against SpMyo1 in the same assay as above.
Outline: as §1

Binder	SPOT peptide array binding signal intensity
B1	≤ 0
B2	≤ 0

These binders were tested against SpNbp2 in the same assay as above.
Outline: as §1

Binder	SPOT peptide array binding signal intensity
B1	≤ 0
B2	3.5

These binders were tested against SpPex13 in the same assay as above.
Outline: as §1

Binder	SPOT peptide array binding signal intensity
B1	≤ 0
B2	≤ 0

These binders were tested against SpRvs167 in the same assay as above.
Outline: as §1

Binder	SPOT peptide array binding signal intensity
B1	0.333
B2	1510

What follows are binders tested against SpSla1-D1-D2 in the same assay as above.
Outline: as §1

Binder	SPOT peptide array binding signal intensity
B1	8
B2	≤ 0

The binders below were run against SpSla1-D3 in the same assay as above.
Outline: as §1

Binder	SPOT peptide array binding signal intensity
B1	1.5
B2	5

These binders were tested against AgAbp1 in the same assay as above.
Outline: as §1

Binder	SPOT peptide array binding signal intensity
B2	≤ 0

These binders were tested against AgBbc1 in the same assay as above.
Outline: as §1

Binder	SPOT peptide array binding signal intensity
B2	23.2

These binders were tested against AgBem1-D1 in the same assay as above.
Outline: as §1

Binder	SPOT peptide array binding signal intensity
B2	≤ 0

What follows are binders tested against AgBzz1-D1 in the same assay as above.
Outline: as §1

Binder	SPOT peptide array binding signal intensity
B2	9

Each binder was assayed against AgBzz1-D2 in the same assay as above.
Outline: as §1

Binder	SPOT peptide array binding signal intensity
B2	27.5

The binders below were run against AgCyk3 in the same assay as above.
Outline: as §1

Binder	SPOT peptide array binding signal intensity
B2	≤ 0

What follows are binders tested against AgFus1 in the same assay as above.
Outline: as §1

Binder	SPOT peptide array binding signal intensity
B2	≤ 0

These binders were tested against AgHof1 in the same assay as above.
Outline: as §1

Binder	SPOT peptide array binding signal intensity
B2	3

The binders below were run against AgHse1 in the same assay as above.
Outline: as §1

Binder	SPOT peptide array binding signal intensity
B2	3.5

Each binder was assayed against AgLsb1 in the same assay as above.
Outline: as §1

Binder	SPOT peptide array binding signal intensity
B2	20.5

The binders below were run against AgLsb4 in the same assay as above.
Outline: as §1

Binder	SPOT peptide array binding signal intensity
B2	7880

These binders were tested against AgMyo5 in the same assay as above.
Outline: as §1

Binder	SPOT peptide array binding signal intensity
B2	0.5

Each binder was assayed against AgNbp2 in the same assay as above.
Outline: as §1

Binder	SPOT peptide array binding signal intensity
B2	≤ 0

What follows are binders tested against AgRvs167 in the same assay as above.
Outline: as §1

Binder	SPOT peptide array binding signal intensity
B2	61

These binders were tested against AgSho1 in the same assay as above.
Outline: as §1

Binder	SPOT peptide array binding signal intensity
B2	8

Each binder was assayed against AgSla1-D1-D2 in the same assay as above.
Outline: as §1

Binder	SPOT peptide array binding signal intensity
B2	4.5

Each binder was assayed against AgSla1-D3 in the same assay as above.
Outline: as §1

Binder	SPOT peptide array binding signal intensity
B2	≤ 0

What follows are binders tested against CaAbp1-D1 in the same assay as above.
Outline: as §1

Binder	SPOT peptide array binding signal intensity
B2	8.5

The binders below were run against CaAbp1-D2 in the same assay as above.
Outline: as §1

Binder	SPOT peptide array binding signal intensity
B2	≤ 0

Each binder was assayed against CaBbc1 in the same assay as above.
Outline: as §1

Binder	SPOT peptide array binding signal intensity
B2	50.5

What follows are binders tested against CaBem1-D1 in the same assay as above.
Outline: as §1

Binder	SPOT peptide array binding signal intensity
B2	≤ 0

What follows are binders tested against CaBzz1-D1 in the same assay as above.
Outline: as §1

Binder	SPOT peptide array binding signal intensity
B2	≤ 0

The binders below were run against CaBzz1-D2 in the same assay as above.
Outline: as §1

Binder	SPOT peptide array binding signal intensity
B2	≤ 0

What follows are binders tested against CaCyk3 in the same assay as above.
Outline: as §1

Binder	SPOT peptide array binding signal intensity
B2	≤ 0

Each binder was assayed against CaFus1 in the same assay as above.
Outline: as §1

Binder	SPOT peptide array binding signal intensity
B2	9.5

These binders were tested against CaHof1 in the same assay as above.
Outline: as §1

Binder	SPOT peptide array binding signal intensity
B2	8.5

The binders below were run against CaHse1 in the same assay as above.
Outline: as §1

Binder	SPOT peptide array binding signal intensity
B2	13

What follows are binders tested against CaLsb1 in the same assay as above.
Outline: as §1

Binder	SPOT peptide array binding signal intensity
B2	10.8

These binders were tested against CaLsb4 in the same assay as above.
Outline: as §1

Binder	SPOT peptide array binding signal intensity
B2	5520

Each binder was assayed against CaMyo5 in the same assay as above.
Outline: as §1

Binder	SPOT peptide array binding signal intensity
B2	1.75
